# From PubChem BioAssay
# RecA intein inh = Mtb RecA intein splicing inhibitors, primary screen, biochemical, fluorescence, HTS. inhibition, % (test concentration not listed). cell-free RecA intein splicing. actives 0.75% (n = 290,000); in the data active means inhibition above about 30%;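 further: 0% = vehicle wells and 100% = reference inhibitor control wells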
# UGM FP inh = M. tuberculosis UGM enzyme inhibitors, primary screen, biochemical, fluorescence polarization, single point; inhibition, % at 10 µM; actives 0.06% (n = 320,000); purified UGM, fluorescence polarization probe displacement; in the data active means inhibition above about 10%, passing the limit was not always enough
# FBA Mtb inh = Mtb FBA enzyme inhibitors, primary screen, biochemical, fluorescence, strain H37Rv; AID 588726, 2011; actives 2.3% (n = 360,000); purified M. tuberculosis FBA, fluorescence read-out; inhibition, % at 1 µM;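 further: 0% = vehicle and 100% = reference inhibitor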
# Target sequence (P9WQA3 whole entry, looked up): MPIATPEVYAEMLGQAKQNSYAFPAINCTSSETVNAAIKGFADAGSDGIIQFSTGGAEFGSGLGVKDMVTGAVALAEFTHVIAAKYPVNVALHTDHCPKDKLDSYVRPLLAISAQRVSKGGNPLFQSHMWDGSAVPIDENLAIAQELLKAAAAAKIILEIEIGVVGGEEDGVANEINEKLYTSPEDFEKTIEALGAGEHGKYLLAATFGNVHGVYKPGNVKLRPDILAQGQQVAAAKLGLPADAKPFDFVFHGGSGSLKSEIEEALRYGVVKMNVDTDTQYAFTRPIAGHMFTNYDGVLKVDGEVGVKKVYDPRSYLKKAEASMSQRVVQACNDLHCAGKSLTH
# GDH-TPI counter-1 = GDH-TPI coupling enzyme inhibitors, primary screen, artefact control for M. tuberculosis FBA inhibitor project, biochemical, absorbance, full deck | actives 1.2% (n = 360,000) | GDH-TPI coupled enzyme counterscreen, NADH absorbance | AID 588335, 2011 | inhibition, % at 4.8 µM; in the data active means inhibition above about 30%;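 further: 0% = DMSO wells and 100% = wells lacking the enzyme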
# Rv3671c protease = Rv3671c serine protease inhibitors, primary screen, biochemical, fluorescence polarization, M. tuberculosis H37Rv. AID 2606, 2010. inhibition, % at 5.96 µM. actives 0.048% (n = 320,000). P9WHR9; in the data active means inhibition above about 38%;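 further: extracellular domain of Rv3671c used as enzyme; 0% = enzyme with DMSO and 100% = no enzyme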
# Mtb betalactam = beta-lactam sensitization of Mtb H37Rv, H37Rv. M. tuberculosis H37Rv growth with meropenem, percent inhibition. inhibition, % at 25 µM. actives 0.27% (n = 330,000). AID 434955, 2010; call rule not given here;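 further: growth measured after seven days incubation then overnight dye step; 0% = bacteria only wells and 100% = bacteria with antibiotic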
# Mtb FBA inh conf = M. tuberculosis aldolase blockers, biochemical, fluorescence, strain H37Rv, confirmation | shares compounds with FBA Mtb inh | purified M. tuberculosis FBA, fluorescence read-out | inhibition, % at 1 µM | actives 78% (n = 5,600) | AID 651616, 2012;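 further: 0% = vehicle wells and 100% = reference inhibitor wells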
# GDH-TPI counter-2 = GDH-TPI coupling enzyme inhibitors, artefact control for M. tuberculosis FBA inhibitor project, biochemical, fluorescence, high throughput; shares compounds with FBA Mtb inh; GDH-TPI coupled enzyme counterscreen; inhibition, % at 1 µM; actives 81% (n = 5,600); AID 652141, 2013; in the data active means inhibition above about 10%
# An asterisk follows results filed as active; . = no result shown; + = active, no number. Compounds with a hit are over-represented: about 4% of the library has one in this group of screens. Unless noted, no stated cut-off is given here; in the data, active means inhibition above about 27%; inactive means the rest.
SMILES,RecA intein inh,UGM FP inh,FBA Mtb inh,GDH-TPI counter-1,Rv3671c protease,Mtb betalactam,Mtb FBA inh conf,GDH-TPI counter-2
COc1ccc(CCNC(=O)Nc2nc(C(N)CCc3ccccc3)cs2)cc1OC (configuration not stated),.,.,-2,3,.,.,.,.
CS(=O)(=O)Nc1ccc(Oc2ncccn2)cc1,-1,-2,-2,-3,-4,-5,.,.
N#Cc1nc(-c2ccccc2F)oc1NCCN1CCOCC1,0,0,36*,12,5,-2,84*,81*
COC(=O)c1sc2nc(C)cc(C)c2c1N,-14,-1,38*,1,-18,-3,3,1
COc1ccc2[nH]c3c(=O)n(N)c(=O)[nH]c3c2c1,-2,2,107*,14,.,5,33*,31*
Cc1c(N=C2NN=C(c3ccc(Cl)cc3)CS2)c(=O)n(-c2ccccc2)n1C,6,3,5,5,4,-3,.,.
COc1ccc(NC(=O)CN(C)C(=O)c2cc(-c3ccc(OC)cc3)nc3ccccc23)cc1,2,3,35*,19,-25,78,49*,36*
CN=C(C)/C(C(=O)OC)=C(/O)c1c(F)cccc1F,.,-1,0,-10,4,22,.,.
N#Cc1nc(Cc2cccc3ccccc23)oc1NCCN1CCCCC1,1,3,3,7,5,-6,.,.
O=C(O)C1=C[C@H](c2coc3ccccc3c2=O)C[C@H](OCCCCO)O1,-4,-2,2,5,-5,6,.,.
CC(C)(NC(=O)c1cc(Cl)c2ccccc2c1O)C(=O)O,-4,1,56*,15,0,2,66*,57*
CCC(=O)c1ccccc1OCCCn1cncn1,.,2,27*,7,-7,-6,112*,84*
CCCSc1nnc(NC(=O)c2sc3nc(-c4cccs4)ccc3c2N)s1,-25,3,43*,37*,0,.,153*,116*
CCOC(=O)N1CC=C2C(C#N)=C(N)C(C#N)(C#N)[C@H](c3cccs3)C2C1 (some centres not stated),11,1,2,-7,1,-1,.,.
O=C(NCCc1cn2cccnc2n1)C1CCC(=O)N(Cc2ccccc2F)C1 (configuration not stated),.,.,94*,6,.,.,60*,39*
CSc1nnc(-c2cccn(Cc3cccc(Cl)c3)c2=O)o1,0,-1,87*,1,1,-4,+,+
COc1ccc2c(OC)c3ccoc3nc2c1OC,-2,-3,96*,1,1,-10,192*,166*
O=C(Nc1ccnn1C1CCN(CC(O)CO)CC1)C1CCCC1 (configuration not stated),-1,-2,2,-2,.,-2,.,.
N#Cc1ccccc1NC(=O)C1CCCO1 (configuration not stated),.,.,1,1,.,.,.,.
O=c1nc(-c2ccccc2)c2ccccc2[nH]1,.,4,13,11,-3,-5,.,.
O=C(COC(=O)c1cc(-c2cccs2)nc2ccccc12)NC1CCS(=O)(=O)C1 (configuration not stated),-90,1,48*,15,-11,4,44*,29*
Cc1ccc(NCN2C(=O)C3C4C=CC(C4)C3C2=O)cc1 (configuration not stated),1,1,8,-4,2,10,.,.
CCOC(=O)C1CCN(C(=O)c2cn(CCOC)c(=O)c3c2c2ccccc2n3C)CC1,0,.,46*,11,4,4,84*,68*
O=C(NC1CCCC1)c1ccc2c(c1)N(Cc1ccccc1)CCS2,-5,1,90*,9,7,0,103*,116*
